Shown are actives, neighbours in structure and some others; about 8.8% of the full set was active somewhere.
HPGD inh: qHTS Assay for Inhibitors of HPGD (15-Hydroxyprostaglandin Dehydrogenase). Potency, µM, hits mostly inhibitors. actives 4.3% (n = 150,000). purified HPGD, NADH fluorescence kinetic, PGE2 substrate. AID 894, 2007. 15-hydroxyprostaglandin dehydrogenase [NAD(+)] (Homo sapiens), P15428
Target sequence (P15428 whole entry, looked up): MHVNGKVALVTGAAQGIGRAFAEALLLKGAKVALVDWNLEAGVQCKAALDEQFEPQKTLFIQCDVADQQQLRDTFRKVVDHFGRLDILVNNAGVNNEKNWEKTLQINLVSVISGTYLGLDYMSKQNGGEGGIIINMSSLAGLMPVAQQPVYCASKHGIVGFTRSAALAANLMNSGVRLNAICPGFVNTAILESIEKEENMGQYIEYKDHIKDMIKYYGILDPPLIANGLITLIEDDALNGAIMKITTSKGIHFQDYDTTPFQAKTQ
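NADH formation kinetics: reaction with 30 uM PGE2 and 1 mM NAD+ (final), 20 nM enzyme, Tris-HCl pH 8 with Tween 20, after 15 min compound preincubation at room temperature. Fluorescence change, last versus first of five reads.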
HTT cytoprotect: qHTS Multiplex Assay to Identify Dual Action Probes in a Cell Model of Huntington: Cytoprotection (ATP). actives 0.14% (n = 230,000). PC12 HTT-Q103 induced, cytoprotection, ATP luminescence, 40 h. Potency, µM (highest dose often 56.4 µM), hits mostly activators. AID 1471, 2008; active means well fitted curve in the direction sought with a large enough effect; inconclusive means small, poorly fitted or top-dose-only effect, or another doubt; inactive means no such curve, though single readings can be large; an effect the other way counts as inactive or inconclusive; further: nearly all actives have a fitted effect of over 45% in size
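ATP quantification (ATPlite) reports survival of PC12 cells in which tebufenozide, 100 nM final, switches on Htt exon 1 with 103 glutamines linked to GFP; compounds are titrated.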
ALDH1A1 inh: qHTS Assay for Inhibitors of Aldehyde Dehydrogenase 1 (ALDH1A1); actives 7.3% (n = 220,000); Purified ALDH1A1, NADH fluorescence, propionaldehyde substrate; Aldehyde dehydrogenase 1A1 (Homo sapiens), P00352; Potency, µM (titrated, usually from 75.3 µM), actives largely listed as inhibitors
HTT aggregate: qHTS Multiplex Assay to Identify Dual Action Probes in a Cell Model of Huntington: Aggregate Formation (GFP); PC12 HttQ103-GFP aggregates, Acumen cytometry, 40 h; Potency, µM (highest dose often 46.1 µM), most hits filed as inhibitors; actives 1.1% (n = 220,000); AID 1688, 2009; active means well fitted curve in the direction sought with a large enough effect; inconclusive means small, poorly fitted or top-dose-only effect, or another doubt; inactive means no such curve, though single readings can be large; an effect the other way counts as inactive or inconclusive; further: nearly all actives have a fitted effect of over 60% in size
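Inducible Q103 Huntingtin exon 1–GFP PC12 line, 1500 cells/well in phenol red free DMEM with 5% equine and 5% calf serum. Tebufenozide 100 nM induced expression; compounds titrated; aggregates quantified by cytometry.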
LMNA splice mod: qHTS Assay for Modulators of Lamin A Splicing | Potency, µM (top dose mostly 46.1 µM), actives largely listed as inhibitors | HeLa LMNA splicing GFP/RFP minigene ratio, 48 h | actives 0.01% (n = 200,000) | AID 1487, 2009; active means well fitted inhibition curve with a large enough effect in the signal ratio, with a control signal flat, not every such curve was filed as active; inconclusive means small, poorly fitted or top-dose-only effect, or effect the other way, or a change in a side signal; the % refers to the signal ratio
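S3 HeLa cells stably expressing lamin A-EGFP splicing minigene plus DsRed2, 600 cells/well, 48 h compound exposure at 37C. Laser-scanning cytometry; analysed as GFP (500-530 nm)/RFP (575-640 nm) total intensity ratio; 0.5% DMSO vehicle.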
Hits are given with their value; – = inactive; ? = inconclusive; · = no result given; [ ] = remark or other dose. Unless noted, the call rests on the fitted dose curve; in most records, active means well fitted inhibition curve with a large enough effect (not every such curve was filed as active); inconclusive means small, poorly fitted or top-dose-only effect, or another doubt; inactive means no such curve, though single readings can be large or run the other way.

SMILES | HPGD inh | HTT cytoprotect | ALDH1A1 inh | HTT aggregate | LMNA splice mod
Cc1cccc(OCCN2C(=O)c3ccccc3C2=O)c1 | · | – | – | – | ·
C/C(=C\c1ccccc1)CN1CCC(C(=O)N2CCCCC2)CC1 | 14µM | –[10 µM] | ? | – | –
COC(=O)c1nnc(C(=O)NCc2ccccc2)c2[nH]c3ccccc3c12 | – | ? | – | · | ·
Cc1ccccc1CNC(=O)c1ccccc1C | ? | –[10 µM] | – | – | –
Clc1ccc2[nH]cc(-c3nnnn3-c3ccc4ccccc4c3)c2c1 | – | –[10 µM] | 9.5µM | – | –
CC(C)(C)c1ccc(C(=O)CC(Sc2ccc(Cl)cc2)C(=O)O)cc1 (stereo unspecified) | · | · | 2.5µM | – | ?
O=C(CCN1CCc2ccccc2C1)c1ccc2c(c1)OCCO2 | ? | – | ? | – | ?
CCCCOc1ccc(C(=O)Nc2ccc3c(c2)N(C(C)=O)CCC3)cc1 | · | · | · | · | –
CCOC(=O)C1(CCOc2ccccc2)CCN(Cc2cnc(C)s2)CC1 | · | –[10 µM] | 16µM | –[9.22 µM] | ·
CCOC(=O)c1sc(=S)n(-c2ccccc2Cl)c1SC | 18µM | – | 18µM | – | ?
Clc1ccccc1CSc1nnc(-c2cccnc2)n1Cc1ccco1 | 28µM | –[0.074 µM] | 7.9µM | – | ?
O=C(c1ccc(NC(=S)Nc2ccc(Cl)c(Cl)c2)cc1)N1CCCC1 | 11µM | –[10 µM] | ? | – | –
Clc1cccc(OCCN2CCNCC2)c1 | – | · | 17.8µM | – | ?
COc1cc(/C=C2/C(=O)NN(c3cccc(F)c3)C2=O)ccc1OC(=O)c1ccco1 | 4µM | –[10 µM] | 22µM | – | –
COc1ccc(NC(=O)CSc2nncn2C)cc1OC | – | –[1.9 µM] | – | – | –
COc1cc(OC)cc(C(=O)NCC(=O)OCC(=O)Nc2ncc(Cl)cc2Cl)c1 | · | – | 25.1µM | – | –[9.22 µM]
CCN(CC)S(=O)(=O)c1ccc(NC(=O)c2cc(C(=O)OC)cc([N+](=O)[O-])c2)cc1 | · | –[10 µM] | ? | – | –
Cn1cnnc1SCC(=O)Nc1ccc2nc(SCc3ccccc3)sc2c1 | ? | – | 3.55µM | ? | –
CCC(/C=C/C(C)C1CCC2C3CCC4=CC(=O)CC[C@@]4(C)C3CC[C@@]12C)C(C)C (stereo partly specified) | – | · | – | · | –
O=C1C(c2cc(=O)c3ccccc3[nH]2)=C(O)c2ccccc21 | 14µM | · | – | – | ?
O=C(CCN1CCCCC1)c1ccc2c(c1)OCCO2 | – | –[0.074 µM] | 0.1µM | – | –
O=C(c1ccc(Br)o1)N(Cc1ccccc1)Cc1ccccc1 | – | – | 0.79µM | – | ?
Cn1c(SCCOc2ccccc2Cl)nnc1-c1ccncc1 | – | – | – | 0.79µM | –
CCOC(=O)C1CCC(CN(Cc2cccc(Br)c2)S(=O)(=O)c2ccc(C)cc2)CC1 (stereo unspecified) | · | · | · | · | –
Cc1cc(Cl)ccc1OCC(=O)N1CCCCC1 | 28µM | –[10 µM] | – | – | ?
SMILES | HPGD inh | HTT cytoprotect | ALDH1A1 inh | HTT aggregate | LMNA splice mod
COc1ccc(N(CC(=O)Nc2ccccc2F)S(=O)(=O)c2ccc(C)c([N+](=O)[O-])c2)cc1 | · | –[10 µM] | 11µM | – | ·
CCN1C(=O)[C@H]2[C@H]3[C@H](O)[C@H](O)C/C(=N/OCC(C)C)[C@@H]3CC[C@@H]2C1=O | · | –[10 µM] | –[13.5 µM] | · | ·
NC(=O)CS(=O)(=O)c1nc2ccccc2n1CC(=O)N1CCCCC1 | – | ? | – | – | –
COC(=O)c1ccc(NC(=O)COC(=O)C2CC(=O)N(Cc3ccccc3)C2)cc1 (stereo unspecified) | · | – | – | – | –
CN(C)c1cc[n+](CC(=O)Nc2ccc(OC(F)F)cc2)cc1 | · | –[10 µM] | – | –[9.22 µM] | ·
O=[N+]([O-])c1ccccc1S(=O)(=O)N1CCN(CC2CC=CCC2)CC1 (stereo unspecified) | · | – | 14.1µM | –[9.22 µM] | –
CN(C)c1ccccc1C(=O)N1CCCC(C(=O)c2ccc3ccccc3c2)C1 (stereo unspecified) | · | – | ? | 32µM | ·
CC1(C)CC(=O)C(N=Nc2ccc(-c3ccccc3)cc2)=C(O)C1 | · | –[10 µM] | ? | – | –
Fc1ccc(CSc2nnc(-c3cccnc3)n2Cc2ccco2)cc1 | – | – | – | – | –
CCN1CCN(C(=O)c2ccc(CSc3ccc(C)cc3)cc2)CC1 | 14µM | – | ? | – | –

Source: PubChem BioAssay
